The values that follow come from the supplement of paper PMC9948646.

Each structure is given as a SMILES string.

The test deals with gramicidin D channels in DC22:1PC lipid vesicles (bilayer-modifying potency). The test is described as follows: initial Tl+ fluorescence quench rate relative to no-drug control (NormRate, gramicidin monomer-dimer shift) (ratio (fold of control)); higher = stronger bilayer-modifying effect (equilibrium shifted toward conducting dimers), active = 1.5 or more. The following applies: 10 µM; lipid concentration 50 µM; temperature: 25 °C. As to the method:
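Stopped-flow fluorescence quench assay: ANTS-loaded DC22:1PC large unilamellar vesicles doped with gramicidin D (1:2000), 50 µM lipid, equilibrated 10 min with 10 µM drug (0.1% DMSO), mixed with Tl+ quench buffer at 25°C. Initial quench rate (Tl+ influx) was fitted with a modified stretched exponential and normalised to the no-drug control rate (NormRate); duplicates from two independent LUV preparations (triplicates for 7 drugs).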
Turning to `O=C(Nc1nnc(-c2ccc(Cl)cc2)o1)c1cccc(C(F)(F)F)c1`, the “initial Tl+ fluorescence quench rate” value was 1.07 (inactive).

On to `CCc1c(C)nc(-n2nc(C)cc2NC(=O)c2ccccc2SC)[nH]c1=O`, for which the “initial Tl+ fluorescence quench rate” value is 1.2 (inactive).

In the case of `O=C(C1CCN(c2nnnn2-c2ccccc2)CC1)N1CCc2ccccc2C1`, the “initial Tl+ fluorescence quench rate” value was 1.23 (inactive).

With `COc1cccc(-c2nc3c(N4CCCC4)cccc3n2C[C@H]2CCCN2)n1`, the “initial Tl+ fluorescence quench rate” value is 1.21 (inactive).

Take `O=C(Nc1ccccc1)c1ccc(-c2cc3ccncc3cc2OC2CCNCC2)s1`: the “initial Tl+ fluorescence quench rate” value was 1.8 (active).

For `C[C@@H](Oc1cccc(Cl)c1)C(=O)Nc1ccc2oc(-c3ccncc3)nc2c1`, the “initial Tl+ fluorescence quench rate” value was 1.72 (active).

On to `Nc1ccc(C(=O)Nc2ccc(-c3nc4ccccc4o3)cc2)cc1`, for which the “initial Tl+ fluorescence quench rate” value is 1.1 (inactive).

As for `O=C(CN1CCOCC1)Nc1ccc2ncnc(Nc3ccc(OCc4cccc(F)c4)c(Cl)c3)c2c1`, the “initial Tl+ fluorescence quench rate” value was 6.71 (active).

Consider `O=C(COc1cccc(F)c1)Nc1nc(-c2ccccn2)cs1`, for which the “initial Tl+ fluorescence quench rate” value was 1.16 (inactive).

Regarding `NCCN(C(=O)c1ccc(Cl)cc1Cl)c1ccc(OCc2ccc(Cl)cc2)cc1`, the “initial Tl+ fluorescence quench rate” value is 5.93 (active).

Consider `O=C(Nc1ccccc1-c1nc2c(C(=O)O)cccc2o1)c1ccccc1`, for which the “initial Tl+ fluorescence quench rate” value is 1.34 (inactive).

Consider `CCCc1ccc(S(=O)(=O)Nc2ccc(CN3CCN(CC4CC4)CC3)cc2)cc1`, for which the “initial Tl+ fluorescence quench rate” value was 1.42 (inactive).

Take `COc1ccc(-c2nnc3ccc(-c4cccc(C(C)C)c4)cn23)cc1OC`: the “initial Tl+ fluorescence quench rate” value is 2.38 (active).

Regarding `OC[C@H]1O[C@@H](n2c3ccc(Cl)cc3c3c(-c4cc5ccccc5o4)ncnc32)[C@H](O)[C@H]1O`, the “initial Tl+ fluorescence quench rate” value is 3.52 (active).

For `CNc1nnc(Sc2cnn(-c3ccccc3)c(=O)c2Cl)s1`, the “initial Tl+ fluorescence quench rate” value is 1.04 (inactive).

Turning to `CCS(=O)(=O)N(Cc1ccco1)Cc1cc2ccc(C)cc2nc1O`, the “initial Tl+ fluorescence quench rate” value was 1.26 (inactive).

Regarding `CCCCCCCCCCCCCCCCOP(=O)([O-])OCC[N+](C)(C)C`, the “initial Tl+ fluorescence quench rate” value is 2.31 (active).

Turning to `O=C(Nc1ccc(N2CCNCC2)nc1)c1oc(-c2ccccc2)nc1C(F)(F)F`, the “initial Tl+ fluorescence quench rate” value is 1.47 (inactive).

With `COc1ccc(Cl)cc1NC(=O)CN(C)C(=O)c1cnn(-c2ccccc2)n1`, the “initial Tl+ fluorescence quench rate” value was 3.28 (active).

As to `O=C(Nc1ccc2c(c1)B(O)OC2)c1ccccc1C(F)(F)F`, the “initial Tl+ fluorescence quench rate” value is 1.06 (inactive).

Turning to `O=C(CCC1CCCCC1)Nc1cccc(-c2nnc(-c3ccco3)o2)c1`, the “initial Tl+ fluorescence quench rate” value is 1.57 (active).

Take `N#Cc1ccc(-c2cnc(N)c(-c3ccc(C(N)=O)cc3)n2)cc1`: the “initial Tl+ fluorescence quench rate” value is 1.28 (inactive).

As to `CNCC[C@H](Oc1ccc(C(F)(F)F)cc1)c1ccccc1`, the “initial Tl+ fluorescence quench rate” value was 1.41 (inactive).

On to `Cc1ccc(Oc2ccc(NC(=O)CNc3ccccc3N3CCCC3=O)cc2)cc1`, for which the “initial Tl+ fluorescence quench rate” value is 4.66 (active).

As for `FC(F)(F)c1nnc2ccc(Cl)nn12`, the “initial Tl+ fluorescence quench rate” value was 1.02 (inactive).

Take `CCOc1ccc2cc(-c3nn(CC4CCN(C)CC4)c4ncnc(N)c34)ccc2c1`: the “initial Tl+ fluorescence quench rate” value is 1.16 (inactive).

As to `C[C@H]1c2cccc(O)c2C(=O)C2=C(O)[C@]3(O)C(=O)C(C(N)=O)=C(O)[C@@H](N(C)C)[C@@H]3[C@@H](O)[C@@H]21`, the “initial Tl+ fluorescence quench rate” value is 1.02 (inactive).

With `Cc1ccc2nc(C)c(-c3ccn(Cc4ccccc4)n3)n2c1`, the “initial Tl+ fluorescence quench rate” value is 1.28 (inactive).

Take `Cc1cc(Cl)c(S(=O)(=O)N2CCCC2)cc1OCC(=O)NC1CCCCC1`: the “initial Tl+ fluorescence quench rate” value was 1.19 (inactive).

On to `N#CCN(CCCCN1CCN(c2ccc(F)cc2)CC1)C(=O)OCc1ccccc1`, for which the “initial Tl+ fluorescence quench rate” value was 1.5 (inactive).

On to `Cc1ccc2oc(-c3cc(NC(=O)Cc4ccccc4)ccc3Cl)nc2c1`, for which the “initial Tl+ fluorescence quench rate” value is 1.18 (inactive).

As to `O=C(Nc1c(O)cccc1-c1nc2c(C(=O)O)cccc2o1)c1cc(-c2ccccc2)on1`, the “initial Tl+ fluorescence quench rate” value was 1.35 (inactive).

As for `CCCn1c(CNc2ccccc2O)nc2ccccc21`, the “initial Tl+ fluorescence quench rate” value was 1.05 (inactive).

Regarding `COc1cccc(NC(=O)c2c(NC(=O)c3cccnc3)sc3c2CCC3)c1`, the “initial Tl+ fluorescence quench rate” value was 1.55 (active).

For `CN1CCN(S(=O)(=O)c2ccc(-c3ccc4c(Nc5ncc(Cl)cn5)ccnc4c3)cc2)CC1`, the “initial Tl+ fluorescence quench rate” value was 2.76 (active).

For the compound `COc1ccc(N(CCc2cccc(C)n2)C(=O)C2CCCCC2)cc1`, the “initial Tl+ fluorescence quench rate” value is 1.41 (inactive).

As for `Cc1cc(C)n2nc(C(=O)Nc3cc(C(F)(F)F)ccc3N3CCOCC3)nc2n1`, the “initial Tl+ fluorescence quench rate” value was 1.17 (inactive).

In the case of `COc1cc(C2=NCCN2)ccc1-n1cc(-c2cccc(C3=NCCN3)c2)nn1`, the “initial Tl+ fluorescence quench rate” value is 1.15 (inactive).

As for `CC[C@@H]([C@H](C)O)n1ncn(-c2ccc(N3CCN(c4ccc(OC[C@@H]5CO[C@@](Cn6cncn6)(c6ccc(F)cc6F)C5)cc4)CC3)cc2)c1=O`, the “initial Tl+ fluorescence quench rate” value was 7.69 (active).

In the case of `CC(=O)NC[C@@H]1CN(c2ccc(N3CCOCC3)c(F)c2)C(=O)O1`, the “initial Tl+ fluorescence quench rate” value is 1.08 (inactive).
